The source of these data is PubChem BioAssay (Tox21).

Structures are written as SMILES. Results filed as inconclusive are left out. Values without a mark were called inactive. The source made the active and inactive calls. Unless noted, calls follow the shape of the dose curve; as a rule, active = well fitted curve in the direction sought with a large enough effect in the repeat runs; inconclusive = weak or mixed curves; inactive = no such curve, though single readings can be large; an effect the other way counts as inactive or inconclusive.

A short description of test [1]: qHTS assay to identify small molecule agonists of the RXR signaling pathway - cell viability counter screen (AID 1159529).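 Also: HEK 293T cells carrying an RXR-alpha UAS beta-lactamase reporter; series mostly up to about 77 µM; nearly all actives have a fitted effect of over 50% in size.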 An outline of the steps: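 Counter screen: CellTiter-Glo luminescence. Cells: RXR-alpha-UAS-bla HEK 293T. Medium: 2% charcoal-stripped FBS. Treatment: 16 h, 37 C. Reagent incubation: 30 min, RT.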
A general note: Quantitative high-throughput screening tests each substance at several concentrations.

The nature of test [2]: qHTS assay to identify small molecule antagonists of the retinoid acid receptor (RAR) signaling pathway - cell viability counter screen (AID 1159551). Also: nearly all actives have a fitted effect of over 35% in size. A digest of the protocol:
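Seed C3RL4 cells; next day add compound, then retinol to 1 uM final; incubate 6 h at 37 C; add CellTiter-Glo; read luminescence after 30 min at RT.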

A short description of test [3]: qHTS assay to identify small molecule antagonists of the estrogen related receptor (ERR) signaling pathway from Tox21 library - cell viability counter screen (AID 1224834). Also: nearly all actives have a fitted effect of over 30% in size. Also: potency is read from the fitted curve at half-maximal effect. A digest of the protocol:
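CellTiter-Fluor fluorescence measured; ERR cells; 17.5 h compound incubation at 37 C; 30 min reagent step.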

Test [4] has as its target Luciferin 4-monooxygenase (Photinus pyralis) (UniProt P08659). As to the kind of experiment: qHTS assay to identify small molecule inhibitors of firefly luciferase (AID 1224835). Also: series mostly up to about 120 µM; nearly all actives have a fitted effect of over 25% in size. An outline of the steps:
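Inhibition of purified Photinus luciferase is measured by luminescence. Substrate levels (D-luciferin, ATP) sit at their KM values. Each compound is tested in a concentration series.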

Test [5] in a line: qHTS assay to identify small molecule agonists of the constitutive androstane receptor (CAR) signaling pathway - cell viability counter screen (AID 1224836). Also: series mostly up to about 92 µM; nearly all actives have a fitted effect of over 45% in size. An outline of the steps: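 Double-stable HepG2 hepatoma cells (hCAR plus CYP2B6-2.2kb) are treated for 23 h at 37 C with test compounds in 15-point concentration series. PK11195 at 0.75 uM final is co-added. Cell viability is quantified by CellTiter-Fluor.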

Test [6] in a line: qHTS assay to identify small molecule antagonists of the constitutive androstane receptor (CAR) signaling pathway - cell viability counter screen (AID 1224837). Also: series mostly up to about 92 µM; nearly all actives have a fitted effect of over 45% in size. A digest of the protocol:
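Using CellTiter-Fluor, viability is scored in HepG2 cells stably carrying hCAR and a 2.2kb CYP2B6 reporter after 23 hr compound exposure across 15 concentrations, with CITCO present at 50 nM.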

Test [7] in a line: qHTS assay to identify small molecule antagonists of the estrogen related receptor signaling pathway with the pleiotropic PPARgamma coactivator (PGC) from Tox21 10K library - cell viability counter screen (AID 1224840; active = well fitted cell-killing curve with a large enough effect in the repeat runs, not every such curve was filed as active; also: nearly all actives have a fitted effect of over 40% in size). A digest of the protocol: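 Here the PGC/ERR cells serve as a cytotoxicity control: they are exposed to compounds for 17.5 hours at 37 C, and live-cell signal is quantified using CellTiter-Fluor fluorescence.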

Test [8] in a line: qHTS assay to identify small molecule agonists of the estrogen related receptor signaling pathway with the pleiotropic PPARgamma coactivator (PGC) from Tox21 10K library (AID 1224842). Also: nearly all actives have a fitted effect of over 15% in size. Also: potency is read from the fitted curve at half-maximal effect. A digest of the protocol: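 Luminescence from One-Glo (30 min, room temperature) measured after PGC/ERR cells had 18 h at 37 C with pinned compound (23 nL in DMSO). Cells had been seeded at 2,000 per well and pre-incubated 6 h.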

Test [9] addresses Thyrotropin receptor (Homo sapiens) (UniProt P16473). As to the kind of experiment: qHTS assay to identify small molecule agonists of the thyroid stimulating hormone receptor (TSHR) signaling pathway (AID 1224843; calls by dose curve; also: nearly all actives have a fitted effect of over 45% in size; also: potency is read from the fitted curve at half-maximal effect). A digest of the protocol:
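HEK293 cells stably bearing the thyrotropin receptor were plated at 800 cells/well and challenged with compound (30 min, RT). Accumulated cAMP was quantified via cAMP-d2 competing for cryptate-tagged antibody.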

Test [10] concerns the target Nuclear receptor subfamily 1 group I member 3 (Homo sapiens) (UniProt Q14994). As to the kind of experiment: qHTS assay to identify small molecule antagonists of the constitutive androstane receptor (CAR) signaling pathway (AID 1224838).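 Also: HepG2 cells stably expressing hCAR with CYP2B6 luciferase reporter stimulated by CITCO; nearly all actives have a fitted effect of over 40% in size.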 A digest of the protocol: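 Reporter luminescence was quantified after 24 h exposure of hCAR/CYP2B6-2.2kb double-stable HepG2 cells to compounds at 15 concentrations in the presence of 50 nM CITCO final.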

Test [11] shares this target. The experiment in a line: qHTS assay to identify small molecule agonists of the constitutive androstane receptor (CAR) signaling pathway (AID 1224839).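 Also: HepG2 cells stably carrying human CAR and a CYP2B6 luciferase reporter; series mostly up to about 92 µM; nearly all actives have a fitted effect of over 15% in size.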 A digest of the protocol: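 Readout: firefly luciferase luminescence via ONE-Glo. System: HepG2 double-stable for hCAR and CYP2B6-2.2kb. Conditions: 15-point compound titration, PK11195 at 0.75 uM final, 24 h incubation.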

A short description of test [12]: qHTS assay to identify small molecule agonists of the retinoic acid receptor (RAR) signaling pathway (AID 1159553). A digest of the protocol: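 Activation of retinol signaling was monitored via a RARE luciferase reporter in C3RL4 cells. After 6 hr compound treatment at 37 C, detection reagent was added for 30 min at room temperature before luminescence reading.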

Test [13] is described as follows: qHTS assay to identify small molecule antagonists of the estrogen related receptor signaling pathway with the pleiotropic PPARgamma coactivator (PGC) from Tox21 10K library (AID 1224841; call rule not given here; also: series mostly up to about 92 µM; actives are mostly falling curves and most rising ones were filed inactive; nearly all actives have a fitted effect of over 50% in size). An outline of the steps:
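Each well held 2,000 PGC/ERR cells, pre-incubated six hours (37 C, 5% CO2). Test substances in DMSO were added by pin tool and left for 18 h at 37 C before luciferase detection by One-Glo.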

Sequence of Luciferin 4-monooxygenase (Photinus pyralis) (P08659 whole entry, looked up): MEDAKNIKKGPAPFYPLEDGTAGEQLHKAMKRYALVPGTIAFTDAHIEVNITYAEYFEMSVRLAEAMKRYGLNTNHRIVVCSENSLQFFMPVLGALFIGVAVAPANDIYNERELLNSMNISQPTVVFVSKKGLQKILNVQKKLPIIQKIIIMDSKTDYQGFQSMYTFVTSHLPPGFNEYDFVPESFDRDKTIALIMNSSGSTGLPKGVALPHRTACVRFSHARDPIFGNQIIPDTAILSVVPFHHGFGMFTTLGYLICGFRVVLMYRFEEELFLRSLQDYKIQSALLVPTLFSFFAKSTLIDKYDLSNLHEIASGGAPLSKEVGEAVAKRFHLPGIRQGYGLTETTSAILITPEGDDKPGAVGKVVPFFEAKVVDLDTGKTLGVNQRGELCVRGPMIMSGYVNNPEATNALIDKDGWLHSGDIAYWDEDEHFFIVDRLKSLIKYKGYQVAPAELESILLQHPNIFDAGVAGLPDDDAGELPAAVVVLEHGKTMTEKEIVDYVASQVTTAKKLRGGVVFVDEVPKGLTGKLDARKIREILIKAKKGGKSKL
Sequence of Thyrotropin receptor (Homo sapiens) (P16473 whole entry, looked up): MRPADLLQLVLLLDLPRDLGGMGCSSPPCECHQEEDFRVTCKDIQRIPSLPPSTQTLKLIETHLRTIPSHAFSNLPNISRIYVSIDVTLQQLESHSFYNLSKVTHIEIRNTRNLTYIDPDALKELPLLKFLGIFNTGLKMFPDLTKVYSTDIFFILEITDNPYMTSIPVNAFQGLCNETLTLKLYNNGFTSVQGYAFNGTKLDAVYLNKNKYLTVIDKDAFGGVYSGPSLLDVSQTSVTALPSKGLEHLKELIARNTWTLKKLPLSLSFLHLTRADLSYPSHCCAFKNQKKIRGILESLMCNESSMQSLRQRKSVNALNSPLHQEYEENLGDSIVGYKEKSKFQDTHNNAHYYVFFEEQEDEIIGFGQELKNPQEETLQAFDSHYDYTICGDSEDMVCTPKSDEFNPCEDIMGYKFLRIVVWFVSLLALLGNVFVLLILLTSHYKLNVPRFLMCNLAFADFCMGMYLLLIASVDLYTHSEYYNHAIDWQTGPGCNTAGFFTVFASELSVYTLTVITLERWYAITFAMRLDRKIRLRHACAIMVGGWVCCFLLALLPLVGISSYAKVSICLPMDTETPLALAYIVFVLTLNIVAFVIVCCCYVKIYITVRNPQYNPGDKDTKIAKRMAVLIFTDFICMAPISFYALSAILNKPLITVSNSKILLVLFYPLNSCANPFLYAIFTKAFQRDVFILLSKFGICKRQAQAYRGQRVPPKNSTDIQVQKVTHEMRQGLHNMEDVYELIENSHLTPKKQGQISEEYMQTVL
Sequence of Nuclear receptor subfamily 1 group I member 3 (Homo sapiens) (Q14994 whole entry, looked up): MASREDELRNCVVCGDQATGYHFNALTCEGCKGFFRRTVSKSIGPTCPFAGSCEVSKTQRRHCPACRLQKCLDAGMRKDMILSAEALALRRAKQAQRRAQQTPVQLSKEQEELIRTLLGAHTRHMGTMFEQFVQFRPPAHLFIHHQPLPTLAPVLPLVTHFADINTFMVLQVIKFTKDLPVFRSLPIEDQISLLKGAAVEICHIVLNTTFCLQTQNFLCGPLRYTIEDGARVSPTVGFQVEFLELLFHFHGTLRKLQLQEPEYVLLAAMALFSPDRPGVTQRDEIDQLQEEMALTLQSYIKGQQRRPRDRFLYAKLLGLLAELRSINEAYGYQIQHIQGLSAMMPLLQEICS

For `Oc1ccc(C(O)CNCCCCCCNCC(O)c2ccc(O)c(O)c2)cc1O` (stereo not drawn), the Potency entry in test [1], in test [2], in [3], in [4], in test [5] and in test [6] was “inactive” in each case. Further, the Potency result in [7] was “inactive”. Moreover, the Potency in test [8] is 7.5 µM (active); in test [9], 6.68 µM (active).
Consider `S=C(S)NCCNC(=S)S`, for which the Potency result in test [1], in [2], in test [3], in test [4], in [5] and in test [6] was “inactive” in each case. Also, the Potency entry in test [7] and in test [9] was “inactive” each time.
Consider `CCOC(=S)SSC(=S)OCC`, for which the Potency result in test [1], in [2], in test [3], in test [6], in [10] and in test [11] was “inactive” in each case. The Potency result in [7] and in test [9] was “inactive” throughout.
As to `COc1ccc(OC)c(OC)c1`, the Potency result in test [1], in test [2], in [3], in test [4], in test [6] and in test [11] was “inactive” throughout. In addition, the Potency result in test [7] and in test [9] was “inactive” each time.
As to `CCc1nn(C2CCCCC2)c2cc(C3(C#N)CCC(C(=O)O)CC3)ccc12` (stereo not drawn), the Potency result in [1], in test [2], in test [12], in test [4], in test [11] and in test [8] was “inactive” in each case. Moreover, the Potency result in test [9] was “inactive”. In [3], the Potency is 48.6 µM (active).
As for `CC(C)(C)c1cc(O)c(C(C)(C)C)cc1O`, the Potency result in test [1], in test [2], in [4], in test [8] and in test [9] was “inactive” in each case. The Potency in [3] was 48.6 µM (active).
As for `NCc1ccccc1`, the Potency entry in test [1], in [2], in test [3], in [4], in [5] and in test [6] was “inactive” in each case. The Potency result in test [10], in [11], in [7], in [13], in [8] and in test [9] was “inactive” in each case.
For `Cc1ccc(C(N)=O)cc1N`, the Potency result in [1], in test [2], in test [3], in [4], in test [5] and in test [6] was “inactive” throughout. The Potency entry in test [7], in test [13], in [8] and in test [9] was “inactive” each time.
For `CCOC(=O)CC(C)C`, the Potency entry in [1], in test [2], in [3], in test [4], in test [5] and in test [6] was “inactive” in each case. Besides, the Potency entry in test [10], in test [7] and in test [9] was “inactive” each time.
`Cc1ccccc1N=Nc1ccc(N=Nc2c(O)ccc3ccccc23)c(C)c1`: the Potency result in [1], in test [2], in test [3], in [5], in test [6] and in test [10] was “inactive” in each case. The Potency entry in [7], in test [13], in test [8] and in test [9] was “inactive” throughout.
In the case of `CC(C)c1ccccc1C(C)C`, the Potency result in [1], in test [2], in [3], in [5], in test [6] and in test [7] was “inactive” throughout.
For `CCCC[C@H]1CN(CC2CCOCC2)C(=O)OC12CCN(C1(C)CCN(C(=O)c3c(C)ncnc3C)CC1)CC2`, the Potency entry in test [1], in [2], in test [3], in [4], in [6] and in test [10] was “inactive” in each case. Besides, the Potency result in [11], in test [7], in test [13], in test [8] and in test [9] was “inactive” each time.
With `O=S1(=O)N=C(O)c2ccccc21`, the Potency entry in [1], in test [2], in [12], in test [3], in test [5] and in test [6] was “inactive” in each case. The Potency entry in [7] and in test [9] was “inactive” throughout.
